Measurements from PubChem BioAssay (NCATS).
Results filed as inconclusive are left out. The source made the active and inactive calls. The call rests on the fitted dose curve; in most records, active means well fitted curve in the direction sought with a large enough effect; inconclusive means small, poorly fitted or top-dose-only effect, or another doubt; inactive means no such curve, though single readings can be large; an effect the other way counts as inactive or inconclusive.

Tests used:
HaCat [1] = experiment: Cytotoxic Profiling of Annotated Libraries Using Quantitative High-Throughput Screening (AID 1296008); details: Five cell lines viability, CellTiter-Glo ATP luminescence, 48-72 h; max response: stronger effect = lower value; further: nearly all actives have a fitted effect of over 60% in size; further: potency means the concentration at half of the fitted maximal effect
How it was run: (§1)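 Cytotoxicity was measured as CellTiter-Glo ATP luminescence, read after 10 min at room temperature. Compound treatment of the cells lasted 48 or 72 hr at 37 degrees Celsius in a qHTS format.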

KB-3-1 = experiment: as above; details: Five cell lines viability, CellTiter-Glo ATP luminescence, 48-72 h; max response: stronger effect = lower value
How it was run: as §1

NIH3T3 [2] = experiment: as above; details: Five cell lines viability, CellTiter-Glo ATP luminescence, 48-72 h; max response: stronger effect = lower value
How it was run: as §1

MCC-13 = experiment: qHTS assay to identify novel small-molecules to repurpose for Merkel cell carcinoma treatment (AID 1296009); details: MCC and control cell lines, CellTiter-Glo viability, 72 h; series mostly up to 46 µM; further: nearly all actives have a fitted effect of over 60% in size; further: potency means the concentration at half of the fitted maximal effect
How it was run: (§2)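 Cell viability, measured as CellTiter-Glo luminescence, was normalized between DMSO and no-cell wells. The cells had been exposed to 8- or 11-point compound dilutions for 72 hr at 37 degree celsius.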

MCC-26 = experiment: as above; details: MCC and control cell lines, CellTiter-Glo viability, 72 h; series mostly up to 46 µM
How it was run: as §2

MKL-1 = experiment: as above; details: MCC and control cell lines, CellTiter-Glo viability, 72 h; series mostly up to 46 µM
How it was run: as §2

MKL-2 = experiment: as above; details: MCC and control cell lines, CellTiter-Glo viability, 72 h; series mostly up to 46 µM
How it was run: as §2

UISO = experiment: as above; details: MCC and control cell lines, CellTiter-Glo viability, 72 h; series mostly up to 46 µM
How it was run: as §2

WaGa = experiment: as above; details: MCC and control cell lines, CellTiter-Glo viability, 72 h; series mostly up to 46 µM
How it was run: as §2

HACAT [3] = experiment: as above; details: MCC and control cell lines, CellTiter-Glo viability, 72 h; at 44.8 µM (top of the series) unless noted
How it was run: as §2

NIH3T3 [4] = experiment: as above; details: MCC and control cell lines, CellTiter-Glo viability, 72 h; at 44.8 µM (top of the series) unless noted
How it was run: as §2

C33A = experiment: Primary qHTS to identify gynecologic anti-cancer compounds using libraries of approved drugs and bioactive compounds (AID 1345084); details: Gynecologic cancer cell panel viability, ATPlite luminescence, 48 h; series mostly up to 57.5 µM; further: nearly all actives have a fitted effect of over 55% in size
How it was run: (§3)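 Luminescence from the ATPlite ATP-monitoring reagent indicates viable cell number; lower signal means cytotoxicity. Cells received compound 16 h after seeding and were exposed for 48 h across five concentrations.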

CASKI = experiment: as above; details: Gynecologic cancer cell panel viability, ATPlite luminescence, 48 h; series mostly up to 57.5 µM
How it was run: as §3

HeLa = experiment: as above; details: Gynecologic cancer cell panel viability, ATPlite luminescence, 48 h; series mostly up to 57.5 µM
How it was run: as §3

Hek293T [5] = experiment: as above; details: Gynecologic cancer cell panel viability, ATPlite luminescence, 48 h, control line for the selectivity index; series mostly up to 57.5 µM
How it was run: as §3

JEG-3 = experiment: as above; details: Gynecologic cancer cell panel viability, ATPlite luminescence, 48 h; series mostly up to 57.5 µM
How it was run: as §3

HEK293T [6] = experiment: qHTS assay to identify novel small-molecules to repurpose for Merkel cell carcinoma treatment (AID 1296009); details: MCC and control cell lines, CellTiter-Glo viability, 72 h; at 44.8 µM (top of the series) unless noted; further: nearly all actives have a fitted effect of over 60% in size; further: potency means the concentration at half of the fitted maximal effect
How it was run: as §2

CAOV3 = experiment: Primary qHTS to identify gynecologic anti-cancer compounds using libraries of approved drugs and bioactive compounds (AID 1345084); details: Gynecologic cancer cell panel viability, ATPlite luminescence, 48 h; series mostly up to 57.5 µM; further: nearly all actives have a fitted effect of over 55% in size
How it was run: as §3

Es-2 = experiment: as above; details: Gynecologic cancer cell panel viability, ATPlite luminescence, 48 h; series mostly up to 57.5 µM
How it was run: as §3
On the % scale 0 is the no-effect control and ±100 the full control effect.

C[C@@H]1CC[C@H]2[C@@H](C)C(=O)O[C@@H]3O[C@@]4(C)CC[C@H]1[C@]32OO4
inactive: max response (HaCat [1]) -10.9% | max response (KB-3-1) -6.88% | max response (NIH3T3 [2]) -12.8% | Potency (MCC-13) | Potency (MCC-26) | Potency (MKL-1) | Potency (MKL-2)

CC(C)[C@]12O[C@@H]1[C@@H]1O[C@]13[C@]1(O[C@H]1C[C@@H]1C4=C(CC[C@@]13C)C(=O)OC4)[C@H]2O
active: Potency (KB-3-1) 0.001 µM
inactive: max response (HaCat [1]) -144% | max response (NIH3T3 [2]) -117% | Potency (MCC-13) | Potency (MCC-26) | Potency (MKL-1) | Potency (MKL-2) | Potency (UISO) | Potency (WaGa)

NC1=NC(=O)N2CC12 (stereo not drawn)
inactive: outcome (HaCat [1]) | max response (KB-3-1) 6.64% | outcome (NIH3T3 [2]) | outcome (HACAT [3]) | Potency (MCC-13) | Potency (MCC-26) | Potency (MKL-1) | outcome (NIH3T3 [4])

COc1nn(CSP(=S)(OC)OC)c(=O)s1
inactive: outcome (HaCat [1]) | max response (KB-3-1) -23.4% | max response (NIH3T3 [2]) -0.106% | outcome (HACAT [3]) inactive [at 92 µM] | Potency (C33A) | Potency (CASKI) | Potency (HeLa) | Potency (Hek293T [5]) | Potency (JEG-3)
active: Potency (MKL-1) 24.3 µM | Potency (MKL-2) 24.3 µM | Potency (UISO) 38.6 µM

CC[C@@H](C(N)=O)N1CCCC1=O
inactive: outcome (HaCat [1]) | max response (KB-3-1) 6.38% | max response (NIH3T3 [2]) 1.04% | outcome (HACAT [3]) | outcome (HEK293T [6]) | Potency (MCC-13) | Potency (MCC-26) | Potency (MKL-1) | Potency (MKL-2) | Potency (UISO) | Potency (WaGa)

O=C1CCC[C@@H]2[C@H]3CCCN4CCC[C@@H](CN12)[C@@H]34
inactive: max response (HaCat [1]) 3.98% | max response (KB-3-1) 2.17% | outcome (NIH3T3 [2]) | Potency (MCC-13) | Potency (MCC-26) | Potency (MKL-1) | Potency (MKL-2) | outcome (NIH3T3 [4]) | Potency (UISO) | Potency (WaGa)

C[C@@H]1[C@H](O)[C@@H](C)C=CC=CCCC=CC=CC=CC=C[C@H](O[C@H]2O[C@@H](C)[C@H](O)[C@@H](N)[C@@H]2O)CC2O[C@](O)(C[C@@H](O)[C@H](O)CC[C@@H](O)C[C@@H](O)C[C@@H](O)CC(=O)O[C@H]1C)C[C@H](O)[C@H]2C(=O)O
inactive: outcome (HaCat [1]) | outcome (KB-3-1) | max response (NIH3T3 [2]) -3.28% | outcome (HACAT [3]) | Potency (MCC-13) | Potency (MCC-26) | Potency (MKL-1) | Potency (MKL-2) | Potency (UISO) | Potency (WaGa)

Nc1ccc(Cl)cc1N
inactive: max response (HaCat [1]) -38.9% | max response (KB-3-1) -2.75% | Potency (MCC-13) | Potency (MCC-26) | Potency (UISO) | Potency (CAOV3) | Potency (Es-2) | Potency (HeLa) | Potency (Hek293T [5]) | Potency (JEG-3)

C=CCC1=C(C)C(OC(=O)C2C(C=C(C)C)C2(C)C)CC1=O (stereo not drawn)
inactive: outcome (HaCat [1]) | max response (KB-3-1) -7.18% | outcome (HACAT [3]) inactive [at 92 µM] | Potency (MCC-13) | Potency (MCC-26) | Potency (C33A) | Potency (CASKI) | Potency (Es-2) | Potency (HeLa) | Potency (Hek293T [5]) | Potency (JEG-3)

CCO/N=C(\CC)C1=C(O)CC(c2c(C)cc(C)cc2C)CC1=O (stereo not drawn)
inactive: max response (HaCat [1]) -8.94% | max response (KB-3-1) -11.8% | max response (NIH3T3 [2]) -12.4% | Potency (MCC-13) | Potency (MCC-26) | Potency (MKL-1) | Potency (UISO) | Potency (C33A) | Potency (CAOV3) | Potency (CASKI) | Potency (Es-2) | Potency (HeLa) | Potency (Hek293T [5])

CC(C)NCC(O)c1ccc([N+](=O)[O-])cc1 (stereo not drawn)
inactive: max response (HaCat [1]) -38.9% | max response (KB-3-1) -11.6% | max response (NIH3T3 [2]) -0.143% | Potency (MCC-13) | Potency (MCC-26) | Potency (MKL-1) | Potency (MKL-2) | Potency (UISO) | Potency (WaGa) | Potency (C33A) | Potency (CAOV3) | Potency (CASKI) | Potency (Es-2) | Potency (HeLa) | Potency (Hek293T [5]) | Potency (JEG-3)

O=c1cccc2n1CC1CNC[C@H]2C1
inactive: max response (HaCat [1]) -12.2% | outcome (KB-3-1) | max response (NIH3T3 [2]) -3.34% | Potency (MCC-13) | Potency (MCC-26) | Potency (UISO)
active: Potency (MKL-1) 14.8 µM | Potency (MKL-2) 2.64 µM | Potency (WaGa) 2.35 µM

CC(=CCCC1=CCC(C2=CC(=O)OC2O)OC1O)CCC1=C(C)CCCC1(C)C (stereo not drawn)
inactive: max response (HaCat [1]) -18.3% | max response (KB-3-1) -6.74% | max response (NIH3T3 [2]) -0.889% | Potency (MCC-13) | Potency (MCC-26) | Potency (MKL-1) | Potency (MKL-2) | Potency (UISO) | Potency (WaGa)

O=C(N[C@@H](COc1ccc2[nH]c(=O)[nH]c2c1)c1ccccc1)c1cccn(Cc2ccc(F)c(F)c2)c1=O
inactive: max response (HaCat [1]) -18% | max response (KB-3-1) -0.47% | max response (NIH3T3 [2]) -25.3% | Potency (MCC-13) | Potency (MCC-26) | Potency (MKL-1) | Potency (MKL-2) | Potency (UISO) | Potency (WaGa) | Potency (C33A) | Potency (CAOV3) | Potency (CASKI) | Potency (Es-2) | Potency (HeLa) | Potency (Hek293T [5]) | Potency (JEG-3)

C#CC1(O)CCC2C3CCC4=CC(=O)CCC4(C)C3CCC21C (stereo not drawn)
inactive: max response (HaCat [1]) -0.0987% | max response (KB-3-1) -11.2% | max response (NIH3T3 [2]) 0.477% | Potency (MCC-13) | Potency (MCC-26) | Potency (MKL-1) | Potency (MKL-2) | Potency (UISO) | Potency (WaGa)

CC[C@@H]1[C@@H](C)O[C@@](O)([C@@H](C)[C@H](O)[C@H](C)[C@H]2OC(=O)C=CC=C[C@@H](C)[C@@H]([C@@H](C)[C@@H](O)[C@H](C)[C@@]3(O)C[C@H](O[C@H]4C[C@H](O)[C@H](O)[C@H](C)O4)[C@H](CC)[C@@H](C)O3)OC(=O)C=CC=C[C@@H]2C)C[C@H]1O[C@H]1C[C@H](O)[C@H](O)[C@H](C)O1
active: Potency (HaCat [1]) 3.32 µM | Potency (KB-3-1) 5.9 µM | Potency (NIH3T3 [2]) 1.66 µM | Potency (MCC-13) 16.6 µM | Potency (MCC-26) 8.33 µM | Potency (MKL-1) 14.8 µM | Potency (UISO) 8.33 µM | Potency (WaGa) 2.64 µM
